A number with no mark means an inactive call. The source made the active and inactive calls. Rule as the data show it: active = remaining activity below about 50%; inactive = the rest.
These molecules were tested against Phospholipase D2 (Homo sapiens) (UniProt O14939) (assay: PLD2 inhibitors in cells, cell-based, HEK293, single concentration (AID 602143;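 also: tested at 200 nM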)). Details: HEK293 cellular PLD2 activity, percent of control; hits give low values.
Sequence of Phospholipase D2 (Homo sapiens) (O14939 whole entry, looked up): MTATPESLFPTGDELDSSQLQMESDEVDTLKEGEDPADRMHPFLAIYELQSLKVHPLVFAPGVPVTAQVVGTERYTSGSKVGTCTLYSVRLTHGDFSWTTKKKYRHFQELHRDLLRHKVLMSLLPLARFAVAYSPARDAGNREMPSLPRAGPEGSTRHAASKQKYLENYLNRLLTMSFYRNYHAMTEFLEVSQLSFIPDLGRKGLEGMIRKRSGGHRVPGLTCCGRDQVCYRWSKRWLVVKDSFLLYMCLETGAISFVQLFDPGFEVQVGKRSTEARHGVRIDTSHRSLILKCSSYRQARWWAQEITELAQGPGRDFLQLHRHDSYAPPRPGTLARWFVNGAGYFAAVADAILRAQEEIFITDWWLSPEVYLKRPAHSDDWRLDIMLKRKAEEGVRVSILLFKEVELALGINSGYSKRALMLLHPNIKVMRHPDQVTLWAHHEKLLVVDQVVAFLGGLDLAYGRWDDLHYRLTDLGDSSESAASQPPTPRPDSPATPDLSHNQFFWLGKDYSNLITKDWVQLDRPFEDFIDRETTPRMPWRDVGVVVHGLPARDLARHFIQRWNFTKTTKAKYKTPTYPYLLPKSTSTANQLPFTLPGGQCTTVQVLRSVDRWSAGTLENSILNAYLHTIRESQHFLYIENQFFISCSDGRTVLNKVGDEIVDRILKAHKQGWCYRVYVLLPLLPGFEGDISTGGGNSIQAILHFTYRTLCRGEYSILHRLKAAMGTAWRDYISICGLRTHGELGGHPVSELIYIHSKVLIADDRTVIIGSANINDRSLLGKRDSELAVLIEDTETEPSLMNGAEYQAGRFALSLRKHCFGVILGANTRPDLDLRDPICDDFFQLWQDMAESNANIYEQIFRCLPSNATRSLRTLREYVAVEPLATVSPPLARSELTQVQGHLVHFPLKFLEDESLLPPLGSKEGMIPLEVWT
Sequence of Phospholipase D2 (Homo sapiens) (O14939 whole entry, looked up): as above

Row | SMILES | remaining activity
1 | O=C(NCCN1CCC2(CC1)C(=O)NCN2c1ccccc1)c1ncc(F)cc1F | 52.8%
2 | O=C(NCCN1CCC2(CC1)C(=O)NCN2c1ccc(F)cc1)c1cc2cc(F)ccc2[nH]1 | 14.3% (active)
3 | O=C(NCCN1CCC2(CC1)C(=O)NCN2c1cccc(F)c1)c1ccc(-c2ccccc2)cc1 | 101%
4 | O=C(NCCN1CCC2(CC1)C(=O)NCN2c1ccccc1)c1cnco1 | 80.4%
5 | C[C@@H](CN1CCC2(CC1)C(=O)NCN2c1ccccc1)NC(=O)[C@@H]1C[C@H]1c1ccccc1 | 75.9%
6 | O=C(NCCN1CCC2(CC1)C(=O)NCN2c1ccccc1)c1ccc2cc(F)ccc2c1 | 68.8%
7 | O=C(c1ccc2ccccc2c1)N1CC(N2CCC3(CC2)C(=O)NCN3c2ccccc2)C1 | 72.6%
8 | O=C(Cc1ccccc1Br)NCCN1CCC2(CC1)C(=O)NCN2c1cccc(F)c1 | 117%
9 | CCOC(=O)CCN1CCC2(CC1)C(=O)NCN2c1ccccc1 | 91.6%
10 | Cc1ccccc1C(=O)N(CCN1CCC2(CC1)C(=O)NCN2c1cccc(F)c1)C(=O)c1ccccc1C | 106%
11 | O=C(NCCN1CCC2(CC1)C(=O)NCN2c1ccc(F)c(F)c1)c1cnc2ccccc2c1 | 26.1% (active)
12 | C[C@H](CN1CCC2(CC1)C(=O)NCN2c1ccccc1)NC(=O)c1cc(Br)c(Br)o1 | 85.7%
13 | O=C(CCc1ccc(F)cc1)NCCN1CCC2(CC1)C(=O)NCN2c1ccccc1 | 102%
14 | O=C(NCCN1CCC2(CC1)C(=O)NCN2c1cccc(F)c1)c1cc2cc(F)ccc2[nH]1 | 0.401% (active)

From PubChem BioAssay AID602143 (Vanderbilt Specialized Chemistry Center, 2011)
